Measured values taken from paper PMC10812921, “Transcriptional Coactivator BOB1 (OBF1, OCA-B) Modulates the Specificity of DNA Recognition by the POU-Domain Factors OCT1 and OCT2 in a Monomeric Configuration”.

Each sequence was assayed against POU1 (OCT1 POU domain) (human, UniProt P14859 260-458) (assay: EMSA-SELEX-seq; no BOB1; 20 mM Tris-HCl pH 7.6, 140 mM NaCl, 10% glycerol, 0.5 mM EDTA, 0.05% Triton X-100, 0.1 mg/mL BSA, 0.1 mg/mL poly(dI-dC), 5 mM DTT, room temperature, 20 min; high values mean tight binding). Conditions: protein: recombinant; dsDNA, one strand shown.
Procedure, shortened: (§1)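 Tagged POU-domain proteins were produced in E. coli BL21, purified under denaturing conditions and renatured before use. They were mixed at 30 ng with 300 ng of a PCR-amplified double-stranded random 35-nt library, with or without 28 ng coactivator protein, in 20 μL Tris–HCl pH 7.6 binding buffer, incubating 20 min at RT. Complexes cut from native 6% PAGE were eluted and PCR-amplified over four rounds, then sequenced by Illumina, with binding preference taken as the percentage of sequenced 8-mers matching a motif pattern.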

Chain of POU1 (OCT1 POU domain) (P14859 260-458): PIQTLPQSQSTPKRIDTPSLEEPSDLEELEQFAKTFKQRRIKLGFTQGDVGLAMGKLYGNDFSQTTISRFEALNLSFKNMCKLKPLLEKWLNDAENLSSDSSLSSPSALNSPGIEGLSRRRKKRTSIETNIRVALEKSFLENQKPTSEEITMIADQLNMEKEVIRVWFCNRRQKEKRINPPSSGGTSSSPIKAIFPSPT

| Sequence | binding signal |
| --- | --- |
| ATCATAAT | 0.131 % of ANNNNAAN 8-mers |
| ATTTGAAT | 1.84 % of ANNNNAAN 8-mers |
| AGTTGAAA | 0.0477 % of ANNNNAAN 8-mers |
| ACTGGAAA | 0.0362 % of ANNNNAAN 8-mers |
| AACTGAAT | 0.0885 % of ANNNNAAN 8-mers |
| AACAAAAG | 0.0522 % of ANNNNAAN 8-mers |
| ACGGCAAT | 0.0332 % of ANNNNAAN 8-mers |
| AACGGAAT | 0.0698 % of ANNNNAAN 8-mers |
| ACGGAAAC | 0.0198 % of ANNNNAAN 8-mers |
| AAGCTAAC | 0.0137 % of ANNNNAAN 8-mers |
| ATGTTAAA | 0.212 % of ANNNNAAN 8-mers |
| AGCAGAAG | 0.0233 % of ANNNNAAN 8-mers |
| AGTGAAAG | 0.0469 % of ANNNNAAN 8-mers |
| AAGAGAAG | 0.0339 % of ANNNNAAN 8-mers |
| AAGCTAAG | 0.0248 % of ANNNNAAN 8-mers |
| ACGTCAAC | 0.013 % of ANNNNAAN 8-mers |
| AGGCGAAG | 0.024 % of ANNNNAAN 8-mers |
| AAGCCAAT | 0.0282 % of ANNNNAAN 8-mers |
| ACTTCAAA | 0.0256 % of ANNNNAAN 8-mers |
| AGACCAAG | 0.0137 % of ANNNNAAN 8-mers |

| Sequence | binding signal |
| --- | --- |
| ACAACAAC | 0.0187 % of ANNNNAAN 8-mers |
| ACGTCAAT | 0.0339 % of ANNNNAAN 8-mers |
| ATGACAAT | 0.0576 % of ANNNNAAN 8-mers |
| AACAGAAC | 0.0183 % of ANNNNAAN 8-mers |
| AAGAGAAT | 0.0728 % of ANNNNAAN 8-mers |
| ACATCAAG | 0.024 % of ANNNNAAN 8-mers |
| ATAATAAG | 0.182 % of ANNNNAAN 8-mers |
| AGCCAAAC | 0.0194 % of ANNNNAAN 8-mers |
| ATACAAAT | 0.318 % of ANNNNAAN 8-mers |
| AGAATAAT | 0.203 % of ANNNNAAN 8-mers |
| AGAAAAAT | 0.0946 % of ANNNNAAN 8-mers |
| ACCATAAA | 0.0625 % of ANNNNAAN 8-mers |
| ATCTTAAG | 0.0461 % of ANNNNAAN 8-mers |
| ACGACAAT | 0.029 % of ANNNNAAN 8-mers |
| AACGTAAC | 0.0179 % of ANNNNAAN 8-mers |
| AGCGTAAA | 0.0427 % of ANNNNAAN 8-mers |
| AGCGCAAG | 0.013 % of ANNNNAAN 8-mers |
| ACCCGAAT | 0.0233 % of ANNNNAAN 8-mers |
| AGGCTAAC | 0.013 % of ANNNNAAN 8-mers |

These sequences were tested against T1, POU2 (OCT2 POU domain) (human, UniProt P09086 175-386) in the same assay as above. Conditions: protein: recombinant; dsDNA, one strand shown.
T1 sequence: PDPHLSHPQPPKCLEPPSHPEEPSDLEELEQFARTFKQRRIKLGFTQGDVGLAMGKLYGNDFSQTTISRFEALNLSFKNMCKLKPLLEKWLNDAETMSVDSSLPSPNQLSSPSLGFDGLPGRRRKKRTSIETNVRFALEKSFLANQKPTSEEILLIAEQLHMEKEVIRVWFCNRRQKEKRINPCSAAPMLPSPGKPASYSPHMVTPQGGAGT
Procedure, shortened: as §1

| Sequence | binding signal |
| --- | --- |
| ATCATAAT | 0.164 % of ANNNNAAN 8-mers |
| ATTTGAAT | 1.5 % of ANNNNAAN 8-mers |
| AGTTGAAA | 0.0489 % of ANNNNAAN 8-mers |
| ACTGGAAA | 0.0328 % of ANNNNAAN 8-mers |
| AACTGAAT | 0.108 % of ANNNNAAN 8-mers |
| AACAAAAG | 0.0518 % of ANNNNAAN 8-mers |
| ACGGCAAT | 0.0368 % of ANNNNAAN 8-mers |
| AACGGAAT | 0.0949 % of ANNNNAAN 8-mers |
| ACGGAAAC | 0.019 % of ANNNNAAN 8-mers |
| AAGCTAAC | 0.0178 % of ANNNNAAN 8-mers |
| ATGTTAAA | 0.216 % of ANNNNAAN 8-mers |
| AGCAGAAG | 0.0207 % of ANNNNAAN 8-mers |
| AGTGAAAG | 0.0409 % of ANNNNAAN 8-mers |
| AAGAGAAG | 0.0403 % of ANNNNAAN 8-mers |
| AAGCTAAG | 0.0322 % of ANNNNAAN 8-mers |
| ACGTCAAC | 0.0173 % of ANNNNAAN 8-mers |
| AGGCGAAG | 0.0305 % of ANNNNAAN 8-mers |
| AAGCCAAT | 0.0247 % of ANNNNAAN 8-mers |
| ACTTCAAA | 0.0322 % of ANNNNAAN 8-mers |
| AGACCAAG | 0.0121 % of ANNNNAAN 8-mers |

| Sequence | binding signal |
| --- | --- |
| ACAACAAC | 0.0104 % of ANNNNAAN 8-mers |
| ACGTCAAT | 0.0426 % of ANNNNAAN 8-mers |
| ATGACAAT | 0.0737 % of ANNNNAAN 8-mers |
| AACAGAAC | 0.0242 % of ANNNNAAN 8-mers |
| AAGAGAAT | 0.0806 % of ANNNNAAN 8-mers |
| ACATCAAG | 0.0351 % of ANNNNAAN 8-mers |
| ATAATAAG | 0.258 % of ANNNNAAN 8-mers |
| AGCCAAAC | 0.0196 % of ANNNNAAN 8-mers |
| ATACAAAT | 0.269 % of ANNNNAAN 8-mers |
| AGAATAAT | 0.3 % of ANNNNAAN 8-mers |
| AGAAAAAT | 0.0886 % of ANNNNAAN 8-mers |
| ACCATAAA | 0.0662 % of ANNNNAAN 8-mers |
| ATCTTAAG | 0.0541 % of ANNNNAAN 8-mers |
| ACGACAAT | 0.0299 % of ANNNNAAN 8-mers |
| AACGTAAC | 0.0236 % of ANNNNAAN 8-mers |
| AGCGTAAA | 0.0455 % of ANNNNAAN 8-mers |
| AGCGCAAG | 0.0121 % of ANNNNAAN 8-mers |
| ACCCGAAT | 0.0386 % of ANNNNAAN 8-mers |
| AGGCTAAC | 0.023 % of ANNNNAAN 8-mers |
